This test concerns the target AT4G31550 (Arabidopsis thaliana, UniProt Q9SV15 228-325). Put plainly: DPI-ELISA; DPI-ELISA, streptavidin 384-well plate, 1-2 pmol biotinylated dsDNA per well, crude native E. coli extract, anti-His detection; buffer as in Brand et al. [46],; high values mean tight binding. To be noted: tags: C-terminal His (pET-DEST42); label: 5' biotin on forward strand; dsDNA, one strand shown. (ELISA stands for enzyme-linked immunosorbent assay.)
AT4G31550, sequence (Q9SV15 228-325): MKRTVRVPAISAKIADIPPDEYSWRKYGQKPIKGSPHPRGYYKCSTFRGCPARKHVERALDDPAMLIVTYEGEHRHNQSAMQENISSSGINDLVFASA
The sequence AAAAAAGTACGGATGCCCGCGCGTATAAAA returned a binding signal of 0.735 ± 0.205 absorbance.

As to AAAAAAACCTCTTTATTCTCGATTGTAAAA, the binding signal stood at 0.585 ± 0.0495 absorbance.

Turning to AAAAAACTCGACATAGAATGCGGAAAAAAA, the binding signal is 0.655 ± 0.106 absorbance.

Regarding AAAAAACACTCACACCTATACGGCTCAAAA, the binding signal is 0.665 ± 0.233 absorbance.

Consider AAAAAAATTGTATCATACTTCAGTTGAAAA, for which the binding signal came out at 0.61 ± 0.0707 absorbance.

AAAAAAACCGCGTCGCGGCCCGGGAAAA showed a binding signal of 0.5 ± 0.113 absorbance.

As for AAAAAATTAGTCCTGATTCAATCTTCAAAA, the binding signal amounted to 0.755 ± 0.106 absorbance.

As to AAAAAAGCATATCTTCAGAACTTGCCAAAA, the binding signal was 0.625 ± 0.0778 absorbance.

Regarding AAAAAAATGCGCCCTTTCTGACATAAAAAA, the binding signal came to 0.615 ± 0.106 absorbance.

AAAAAAAGTAGTTACTGCGAAAGTCTAAAA came in with a binding signal of 0.675 ± 0.0778 absorbance.

Consider AAAAAATCCGTTCCCATTTGTCCGTCAAAA, for which the binding signal came out at 0.58 ± 0.0849 absorbance.

For the sequence AAAAAATACTGGCTGTCTCGTTCACAAAAA, the binding signal is 0.615 ± 0.0778 absorbance.

Sequence AAAAAACTGGATGCGCTCACCAGTTAAAAA displayed a binding signal of 0.52 ± 0.099 absorbance.

With AAAAAACGCCGGACAATCAGGCGCTCAAAA, the binding signal was found to be 0.625 ± 0.177 absorbance.

As for AAAAAAATTACGCGGGATCGCCAAAA, the binding signal is 0.6 ± 0.0566 absorbance.

With AAAAAAGATTGACTCGTCTTACTCGAAAAA, the binding signal came to 3.08 ± 0.742 absorbance.

As for AAAAAATCGCGAACGTACGTCCGCGGAAAA, the binding signal stood at 0.51 ± 0.113 absorbance.

On to AAAAAAGCTTTCAACATCTGCGTCCAAAAA, for which the binding signal stood at 0.42 ± 0.0424 absorbance.

AAAAAACCGTCTTATCTCTCGTCCCTAAAA gave a binding signal of 0.565 ± 0.12 absorbance.

As to AAAAAATCTTCACCTCACTTCGGTTTAAAA, the binding signal worked out at 0.67 ± 0.0566 absorbance.

For the sequence AAAAAATCCCTGCTCCCCTGGTTCCTAAAA, the binding signal was determined as 0.45 ± 0.141 absorbance.

Turning to AAAAAAAAGGACATTTTTTCTTTTTGAAAA, the binding signal came to 0.515 ± 0.0636 absorbance.

AAAAAAACTATAGTCTTTGTCATGATAAAA: the binding signal was found to be 0.64 ± 0.0707 absorbance.

The sequence AAAAAAGCGCGAATTCTAGAACTATAAAAA had a binding signal of 0.57 ± 0.113 absorbance.

With AAAAAATTTGCTCTTTTGGTTTTCACAAAA, the binding signal stood at 0.64 ± 0.0707 absorbance.

AAAAAACCCGTTCTACCTTATTCCTGAAAA registered a binding signal of 0.525 ± 0.106 absorbance.

Consider AAAAAACTTGCTCCTCCGTTTTACTCAAAA, for which the binding signal worked out at 0.775 ± 0.276 absorbance.

On to AAAAAATGCAGACCTTCAGCTGGGTAAAAA, for which the binding signal was 0.58 ± 0.0141 absorbance.

In turn, AAAAAAGTTCGGGGCTTGGTTTGGAAAAAA had a binding signal of 0.765 ± 0.205 absorbance.

As to AAAAAAATTCATGCTATTTAACCTTAAAAA, the binding signal worked out at 0.745 ± 0.0919 absorbance.

In the case of AAAAAACGCATCATAGCTACGCCCCAAAAA, the binding signal worked out at 0.62 ± 0.0849 absorbance.

The sequence AAAAAACGTTAACACTGATTTAGGGTAAAA yielded a binding signal of 0.595 ± 0.0778 absorbance.

Regarding AAAAAATTCAAAATGATCACTACGGGAAAA, the binding signal was determined as 0.545 ± 0.0778 absorbance.

Take AAAAAACACTGCACTATTGGGAGTTCAAAA: the binding signal came out at 0.615 ± 0.177 absorbance.

Consider AAAAAAACGCTATATATTGGTGCTAGAAAA, for which the binding signal worked out at 0.695 ± 0.134 absorbance.

AAAAAATTAATCCATGCTTATGTCTGAAAA showed a binding signal of 0.71 ± 0.184 absorbance.

Sequence AAAAAACCGGCACGATTTGGATATTCAAAA displayed a binding signal of 0.64 ± 0.113 absorbance.

Values taken from PMC3795721, “Screening for Protein-DNA Interactions by Automatable DNA-Protein Interaction ELISA”.
